The results in this text go back to PubChem BioAssay (NCATS).

Inconclusive results are not listed. Values without a mark were called inactive. Calls of active or inactive are those of the source. Calls come from the whole dose curve; as a rule, active = well fitted curve in the direction sought with a large enough effect; inconclusive = small, poorly fitted or top-dose-only effect, or another doubt; inactive = no such curve, though single readings can be large; an effect the other way counts as inactive or inconclusive.

Assay [1] can be described thus: P-glycoprotein substrates identified in KB-3-1 adenocarcinoma cell line, qHTS therapeutic library screen (AID 1346986). Note: nearly all actives have a fitted effect of over 60% in size.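 Note: potency is for cytotoxicity meaning loss of cell viability.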 An outline of the steps:
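Dose-response cytotoxicity, KB-3-1 vs P-gp-high KB-8-5-11, no colchicine in assay medium. Read: CellTiter-Glo at 72 h.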
In general terms: In qHTS, concentration-response curves come from the screen itself.

Assay [2] is described as follows: P-glycoprotein substrates identified in KB-8-5-11 adenocarcinoma cell line, qHTS therapeutic library screen (AID 1346987). For activity change, negative = cytotoxicity: series mostly up to about 44 µM; % is set by controls: 0 for no effect and ±100 for the full control effect. Note: nearly all actives have a fitted effect of over 65% in size. Put shortly:
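Human cervical adenocarcinoma KB-8-5-11 cells, selected in colchicine to over-express P-gp and assayed without it, were exposed for 72 h to titrated compounds. An ATP-based luminescent viability signal gave AC50.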
Potency is the fitted concentration of half-maximal effect.

`CC(C)n1nc(C#Cc2ccccc2)c2c(N)ncnc21`: the Potency in assay [1] is 14.6 µM (active); in assay [2] it was 16.4 µM (active).

In the case of `CC1(C)CC[C@]23CO[C@@]4(CCC5[C@@]6(C)CC[C@H](O[C@@H]7OC[C@H](O[C@@H]8O[C@H](CO)[C@@H](O)[C@H](O)[C@H]8O[C@@H]8OC[C@@H](O)[C@H](O)[C@H]8O)[C@H](O)[C@H]7O)[C@@](C)(CO)C6CC[C@@]5(C)[C@]4(C)CC2=O)[C@@H]3C1` (stereo partly specified), the outcome in assay [1] was “inactive [at 9.29 µM]”. In addition, in assay [2], the activity change, negative = cytotoxicity is -22.9% [at 9.29 µM].

In the case of `Nc1nc2c(nc(Br)n2[C@@H]2O[C@@H]3COP(=O)(O)O[C@H]3[C@H]2O)c(=O)[nH]1`, the Potency entry in assay [1] and in assay [2] was “inactive” in each case.

`COc1cc(OC)c2c(=O)[nH]c(-c3cc(C)c(OCCO)c(C)c3)nc2c1`: the Potency result in assay [1] and in assay [2] was “inactive” in each case.

For the compound `CCN1CCC[C@@H]1CNC(=O)c1ccc2c(c1)NC(=O)c1cccc(C)c1S2`, the Potency entry in assay [1] and in assay [2] was “inactive” each time.

Regarding `N#Cc1ccnc(Nc2cc(C3CCN(C4COC4)CC3)cc(N3CCC(F)(F)C3)n2)c1`, the Potency was 6.51 µM (active) in assay [1] and 16.4 µM (active) in assay [2].

In the case of `C/C=C(/C=C(C)/C=C/C=C/C=C(\C)C(=O)C12OC1C(O)(CCO)NC2=O)C(=O)OC` (stereo unspecified), the Potency result in assay [1] and in assay [2] was “inactive” each time.

Regarding `CNc1nc(Nc2ccc(C(=O)N3CCOCC3)cc2OC)nc2[nH]cc(Cl)c12`, the figures for the Potency in assay [1] and in assay [2] were 7.31 µM (active) and 5.8 µM (active), respectively.

With `CN(C)c1ccc(NC(=O)NS(=O)(=O)c2ccc(Cl)cc2)cc1`, the Potency result in assay [1] and in assay [2] was “inactive” each time.

As for `C=C[C@]1(C)C[C@H](O)[C@H]2C(=C)C(=O)O[C@@H]2[C@H]1C(=C)CO`, the Potency entry in assay [1] and in assay [2] was “inactive” each time.

On to `CCN(CC)C(=O)C(c1ccccc1)N1CCN(c2ccc(NC(=O)c3ccccc3-c3cccnc3)cc2F)CC1` (stereo unspecified), for which the Potency result in assay [1] and in assay [2] was “inactive” throughout.

For the compound `C=C(C)C1=C[C@@]2(C)C(=CC1=O)CC[C@@H](O)[C@@H]2C`, the Potency result in assay [1] and in assay [2] was “inactive” in each case.

On to `O=C(CSc1nc2ccccc2c(=O)n1-c1ccccc1)Nc1ccc2c(c1)CCC2`, for which the Potency entry in assay [1] and in assay [2] was “inactive” in each case.

`CC1(C)CCC2(C(=O)OC3OC(COC4OC(CO)C(O)C(O)C4O)C(O)C(O)C3O)CCC3(C)C(=CCC4C5(C)CCC(OC6OCC(O)C(O)C6O)C(C)(C)C5CCC43C)C2C1O` (stereo unspecified): the outcome in assay [1] and in assay [2] was “inactive [at 9.29 µM]” in each case.

Consider `CC(=O)O[C@H]1CC[C@]2(C)[C@H]3CC[C@]4(C)Oc5oc(C)cc(=O)c5C[C@H]4[C@]3(C)CC[C@H]2C1(C)C`, for which the Potency entry in assay [1] and in assay [2] was “inactive” each time.

On to `CCNC(=O)C#Cc1ccc2c(C(=Nc3ccc(CN(C)C)cc3)c3ccccc3)c(O)[nH]c2c1`, for which the Potency in assay [1] is 0.0517 µM (active); in assay [2] it was 0.651 µM (active).

Regarding `CC1(C)CC[C@]2(C(=O)O)[C@H](O)C[C@]3(C)C(=CCC4[C@@]5(C)CC[C@H](O[C@@H]6O[C@H](CO[C@@H]7OC[C@H](O)[C@H](O)[C@H]7O[C@@H]7OC[C@H](O)[C@H](O)[C@H]7O)[C@@H](O)[C@H](O)[C@H]6O)C(C)(C)C5CC[C@]43C)[C@@H]2C1` (stereo partly specified), the outcome in assay [1] and in assay [2] was “inactive [at 9.29 µM]” each time.

As for `COc1ccc(S(=O)(=O)N2CCC[C@H]2C(=O)Nc2cc(C)cc(C)c2)cc1`, the Potency result in assay [1] and in assay [2] was “inactive” throughout.

With `COc1cc(/C=C2\CC[C@H]3COC[C@@H](c4cc(F)c(F)c(F)c4)N3C2=O)ccc1-n1cnc(C)c1`, the Potency entry in assay [1] and in assay [2] was “inactive” in each case.

As for `CC(=O)OC1C(O)CC2(C)C(CCC3(C)C2CC=C2C4C5(CCC(CO[C@@H]6O[C@H](CO)[C@@H](O)[C@H](O)[C@H]6O)(OC5=O)C4(C)O)C(O)CC23C)C1(C)C` (stereo partly specified), the Potency result in assay [1] and in assay [2] was “inactive” in each case.

For the compound `Cc1nc(C(=O)N2CCC[C@H]2Cc2nnc(-c3ccccc3)o2)c(-c2ccccc2F)s1`, the Potency entry in assay [1] and in assay [2] was “inactive” throughout.

Take `C=C(COC(=O)C(O)C(O)CN)C12OC1C1(C)C(=CC2=O)C(O)C(O)CC1C` (stereo unspecified): the Potency result in assay [1] and in assay [2] was “inactive” in each case.

`CCC(C)/C=C(C)/C=C/C1=CC2=C(Cl)C(=O)C(C)(OC(C)=O)C(=O)C2(O)C(OC)O1` (stereo unspecified): the Potency result in assay [1] and in assay [2] was “inactive” in each case.

For `COCCCNC(=O)c1ccc(Cn2c(=O)c3ccccc3n(Cc3ccc(C(C)C)cc3)c2=O)cc1`, the Potency entry in assay [1] and in assay [2] was “inactive” throughout.

As to `Cc1c(F)ccc(C(=O)Nc2cc([N+](=O)[O-])ccc2N2CCN(C)CC2)c1Cl`, the Potency result in assay [1] and in assay [2] was “inactive” each time.

On to `O=C1NC(=O)C(c2cnc3ccccn23)=C1c1cn2c3c(cc(F)cc13)CN(C(=O)N1CCCCC1)CC2`, for which the Potency in assay [1] was 5.8 µM (active); in assay [2] it was 16.4 µM (active).

For the compound `C=C1C(=O)OC2CC3(C)C(O)C(=O)C=C(C)C3CC12` (stereo unspecified), the Potency result in assay [1] and in assay [2] was “inactive” throughout.

On to `C=CC(=O)N1CCC(Oc2cc3c(Nc4ccc(Cl)c(Cl)c4F)ncnc3cc2OC)CC1`, for which the Potency in assay [1] is 13 µM (active); in assay [2], 11.6 µM (active).
